Measurements taken from PubChem BioAssay (NCI).
Compounds without any hit were thinned out: in the full panel of roughly 83,000, 20% have a hit.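 Negative percent growth values reflect cell death: -40 means 40% of the cells present at the start died, and -100 means all died.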 A number with no mark means an inactive call. Activity calls are given as the source filed them. The calls were made as follows: active = growth percent below 10; inactive = the rest.

Key:
Assay in all cases: NCI-60 one-dose screen, 48 h (100 = growth as untreated, 0 = no growth, -100 = all killed)
NCI-H23 lung = conditions: 10 µM unless noted
NCI-H226 lung = conditions: 10 µM unless noted
NCI-H322M lung = conditions: 10 µM unless noted
NCI-H460 lung = conditions: 10 µM unless noted
HOP-92 NSCLC = conditions: 10 µM
NCI-H522 lung = conditions: 10 µM
A549/ATCC NSCLC = conditions: 10 µM unless noted
786-0 renal = conditions: 10 µM unless noted
COLO 205 colon = conditions: 10 µM unless noted

Compound	growth (NCI-H23 lung)	growth (NCI-H226 lung)	growth (NCI-H322M lung)	growth (NCI-H460 lung)	growth (HOP-92 NSCLC)	growth (NCI-H522 lung)	growth (A549/ATCC NSCLC)	growth (786-0 renal)	growth (COLO 205 colon)
N=C(N)c1ccc(-c2ccc(-c3ccc(Cl)cc3)s2)s1	-69.9% (active)	-53.3% (active)	-74.9% (active)	-66.2% (active)	-71.6% (active)	-2.36% (active)	-69.1% (active)	-62.6% (active)	
Nc1ncn([C@@H]2O[C@H](CO)[C@@H](O)C2(F)F)c(=O)n1	30.6%	52.3%	70%	9.34% (active)	34.3%	86.9%	37.9%	26.3%	
O=c1c(N=Nc2nccs2)c(-c2ccccc2)[nH]n1-c1nc(-c2ccccc2)cs1	36.3%	56.2%	24.5%	22.5%	-8.96% (active)	20.9%	36.3%	43.7%	
COc1cc2ncnc(Nc3ccc4c(cnn4C(=O)Nc4ccccc4)c3)c2cc1OC	100%	103%	81.1%	103%	82.8%	89.4%	72.9%	81.5%	
COC1=C(OC)C(=O)c2ccccc2C1=O	81.5%	102%	107%	97.4%	95%	94.8%	96.9%	120%	
COc1ccc(-c2nc(Nc3nc4ccccc4[nH]3)nc(N)c2C#N)cc1	100%	85.4%	111%	109%	88.6%	92.5%	106%	102%	81.4%
COc1ccc2nc3cc(Cl)ccc3c(NCCCNC(C)=O)c2c1	37%	34.1%	34.4%	7.26% (active)	50.4%	52.5%	23.9%	48.9%	23.7%
COc1nc(OC)nc(-c2cc(C(=O)c3ccc(Br)cc3)n3cc(C)cc(C)c23)n1	48.1%	34.3%	81.8%	34.8%	33.9%	57.7%	51.3%	12%	
COc1ccccc1Nc1nnc(COc2ccc(CNC(=O)CCCC/C=C/C(C)C)cc2OC)o1	92.2%	79.7%	97.4%	105%	79.1%	81%	99.3%	96.2%	125%
COc1cc(NC(C)CCCN)c2nc(C)ccc2c1OC (configuration not stated)	90.9%	102%	96.9%	109%	55.5%	101%	147%	98.3%	
CC(=O)c1cc(Nc2cc(C)nc(N)n2)cc(C(C)=O)c1	83.2%	101%	107%	104%	71.9%	99.8%	116%	95.3%	117%
CCCC(=O)NNc1[nH]c(-c2ccc(OC)cc2)cc1C(=O)OCC	95.4%	104%	35.2%	120%	72.9%	91.1%	110%	96.6%	1.42% (active)
COc1cc(-c2nc3c(c(C)nc4c3nnn4-c3ccccc3)c(=O)o2)cc(OC)c1OC	115%	104%	104%	115%	103%	103%	112%	104%	
O=C1C(=O)c2ccccc2C(O)=C1CCCc1ccc(C2CCCC2)cc1	36.5%	36.8%	37.9%	9.54% (active)	78.2%	39.2%	37.9%	43.8%	54.7%
O=C1N/C(=N\c2nnc(-c3ccc(O)cc3)s2)S/C1=C\c1ccccc1O	95.2%	99.6%	91.9%	102%	81.7%	93.6%	103%	97.5%	114%
